This is an account of results in PubChem BioAssay AID504909 (Southern Research Specialized Biocontainment Screening …, 2011).

Entries with a potency or affinity are not part of this list. Calls of active or inactive are those of the source. How the calls were made is not given here.

The nature of the assay: Vero cell cytotoxicity, dose response, cytotoxicity control for M. tuberculosis growth inhibitor project, Vero cells, purified and synthesized compounds, set 5 (AID 504909). As to conditions: series mostly up to 100 µM.
As for `Cc1c[nH]c(=S)[nH]c1=O`, the result was inactive.
Under `Cc1nc(SCC(=O)N(C)c2ccccc2)[nH]c(=O)c1C` stands “inactive”.
Under `Cc1nc(SCC(=O)NC2CCCC2)[nH]c(=O)c1C` stands “inactive”; under `O=C(CSc1nc2ccccc2c(=O)[nH]1)NC1CCCCC1`, “inactive”.
The same measure for `CN1CCC(NC(=O)CSc2nc3ccccc3c(=O)[nH]2)CC1`: “inactive”; for `CCC(Sc1nc2ccccc2c(=O)[nH]1)C(=O)Nc1cccc(OC)c1` (configuration not stated): “inactive”.
Regarding `Cc1cc(=O)[nH]c(SCC(=O)NC2CCCCC2)n1`, the compound was called inactive.
Under `NC(=O)CSc1nc2ccccc2c(=O)[nH]1` stands “inactive”.
The same measure for `O=C(CSc1nc2ccccc2c(=O)[nH]1)NC1CCCC1`: “inactive”; for `CC(C)CCNC(=O)CSc1nc2ccccc2c(=O)[nH]1`: “inactive”; for `O=C(CSc1nc2ccccc2c(=O)[nH]1)NCc1ccc(Cl)cc1`: “inactive”.
The same measure for `Cc1cnc(SCC(=O)NC2CCCCC2)[nH]c1=O`: “inactive”; for `Nc1c(C(=O)NC2CCCCC2)nsc1C(=O)OCC(=O)NC1CCCCC1`: “inactive”; for `NC[C@H]1O[C@H](O[C@H]2[C@H](O)[C@@H](O[C@H]3O[C@H](CO)[C@@H](O)[C@H](N)[C@H]3O)[C@H](N)C[C@@H]2N)[C@H](O)[C@@H](O)[C@@H]1O`: “inactive”.
Consider `Cc1nc(SCC(N)=O)[nH]c(=O)c1C`, for which the compound was called inactive.
Under `O=C(CSc1nc2c(c(=O)[nH]1)CCC2)NC1CCCCC1` stands “inactive”; under `CC1CCN(C(=O)CSc2nc3ccccc3c(=O)[nH]2)CC1`, “inactive”.
`CC[C@@H](CO)NCCN[C@@H](CC)CO`: the compound was called inactive.
`NC(=O)c1cnccn1`: the outcome was inactive.
Regarding `NNC(=O)c1ccncc1`, the compound was called inactive.
The same measure for `Cc1nc(SCC(=O)NC2CCCCC2)[nH]c(=O)c1C`: “inactive”.
The same measure for `CCSc1nc(C)c(C)c(=O)[nH]1`: “inactive”.
Under `COC(=O)C(C)Oc1ccc(Cc2ncc(C(F)(F)F)cc2Cl)cc1` (configuration not stated) stands “inactive”; under `O=C(CSc1nc2ccccc2c(=O)[nH]1)N1CCOCC1`, “inactive”.
Take `CCOC(=O)CSc1nc(C)c(C)c(=O)[nH]1`: the outcome was inactive.
Consider `CN(C)C(=O)CSc1nc2ccccc2c(=O)[nH]1`, for which the result was inactive.
On to `COc1cccc(NC(=O)CSc2nc3c(c(=O)[nH]2)CCC3)c1`, for which the outcome was inactive.
